Measurements taken from PubChem BioAssay (Tox21).
Values joined by “and” are separate entries in the source; they are usually repeats but may differ in a detail not shown here. Equal values may be shown once. Inconclusive results are not listed. The source holds several records for some structures; these can differ, active in one and inactive in another. Active and inactive are the calls of the source. Unless noted, calls follow the shape of the dose curve; as a rule, active = well fitted curve in the direction sought with a large enough effect in the repeat runs; inconclusive = weak or mixed curves; inactive = no such curve, though single readings can be large; an effect the other way counts as inactive or inconclusive.

Columns and labels:
[1] = qHTS assay for small molecules that induce genotoxicity in human embryonic kidney cells expressing luciferase-tagged ATAD5 (AID 651632); also: nearly all actives have a fitted effect of over 15% in size
Method in brief: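 Cells were seeded at 2,000 per well, dosed with compound, and incubated 16 hr at 37C in 5% CO2. Luciferase activity was then quantified after a 30 min room-temperature incubation with Amplite.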

[2] = qHTS assay for small molecule agonists of the p53 signaling pathway - cell viability (AID 651633; calls by dose curve; also: nearly all actives have a fitted effect of over 30% in size; also: potency is read from the fitted curve at half-maximal effect)
Method in brief: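 p53RE-bla cells, seeded at 4,000 per well and rested 5 h at 37 C/5% CO2, received compounds in DMSO for 16 h at 37 C. CellTiter-Glo was then added, and luminescence was read after 30 min at room temperature to gauge cytotoxicity.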

[3] = qHTS assay for small molecules that induce genotoxicity in human embryonic kidney cells expressing luciferase-tagged ATAD5 - cell viability (AID 651634; calls by dose curve; also: nearly all actives have a fitted effect of over 25% in size; also: potency is read from the fitted curve at half-maximal effect)
Method in brief: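 Cells (HEK293T, luciferase-tagged ATAD5) are seeded at 2,000 per well, dosed with compound or DMSO vehicle, and incubated 15.5 hr at 37C and 5% CO2. CellTiter-Fluor is added for 30 min before fluorescence is measured.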

[4] = qHTS assay to test for compound auto fluorescence at 590 nm (red) in HepG2 cells (AID 720674)
Method in brief: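 Compound auto-fluorescence is scored relative to Rose Bengal sodium, measured at 540/590 nm in live HepG2 cultures after 1 hr compound contact (37 C, 5% CO2).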

[5] = qHTS assay to test for compound auto fluorescence at 460 nm (blue) in HEK293 cells (AID 720678)
Method in brief: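 Cells were seeded and left to adhere for 4-5 hr at 37C. Compounds were then pin-transferred. After an overnight incubation at 37C under 5% CO2, intrinsic fluorescence at 405/460 nm was measured and referenced to triamterene.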

[6] = qHTS assay to test for compound auto fluorescence at 535 nm (green) in HEK293 cells (AID 720680)
[7] = qHTS assay to test for compound auto fluorescence at 535 nm (green) in HEK293 cell free culture (AID 720682)
Method in brief: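 Green-label autofluorescence (485 nm excitation, 535 nm emission) measured on compound added to cell-free culture medium (DMEM, 10% FBS). Output is expressed relative to fluorescein.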

[8] = qHTS assay to test for compound auto fluorescence at 590 nm (red) in HEK293 cell free culture (AID 720683)
Method in brief: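 Tox21 10K library compounds were pinned into cell-free DMEM with 10% FBS and fluorescence was read at excitation 540 nm. Activity is expressed as Rose Bengal sodium equivalency.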

[9] = qHTS assay to test for compound auto fluorescence at 460 nm (blue) in HepG2 cell free culture (AID 720685)
Method in brief: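 Cell-free plates of MEM plus 10% FBS received 23 nL compound or DMSO vehicle; blue-channel (405/460 nm) intensity scored against triamterene as reference fluorophore.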

[10] = qHTS assay to test for compound auto fluorescence at 460 nm (blue) in HepG2 cells (AID 720687)
Method in brief: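 Cells (2,000/well in MEM with 10% FBS) attached overnight at 37 C, then were exposed to compound or DMSO for 1 hr at 37 C, 5% CO2. Fluorescence read at Ex/Em 405/460 nm, expressed as triamterene-equivalent signal.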

[11] = qHTS assay to identify small molecule antagonists of the androgen receptor (AR) signaling pathway - cell viability counter screen (AID 743033; also: nearly all actives have a fitted effect of over 45% in size; also: potency is read from the fitted curve at half-maximal effect)
[12] = test system: thyroid hormone receptor (rat, GH3 cells); assay: qHTS assay to identify small molecule agonists of the thyroid receptor (TR) signaling pathway (AID 743066; calls by dose curve; also: potency is read from the fitted curve at half-maximal effect)
[13] = qHTS assay to identify small molecule antagonists of the estrogen receptor alpha (ER-alpha) signaling pathway - cell viability counter screen (AID 743074; calls by dose curve;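 also: HEK293 cells carrying ER-alpha-UAS-bla reporter stimulated with 17beta-estradiol; nearly all actives have a fitted effect of over 45% in size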; also: potency is read from the fitted curve at half-maximal effect)
Aromatase (Homo sapiens) = Aromatase (Homo sapiens) (UniProt P11511); assay: qHTS assay to identify aromatase inhibitors (AID 743083); also: nearly all actives have a fitted effect of over 55% in size; also: potency is read from the fitted curve at half-maximal effect
[14] = qHTS assay to identify aromatase inhibitors - cell viability counter screen (AID 743084);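 also: cells stimulated with testosterone during compound exposure; nearly all actives have a fitted effect of over 55% in size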
[15] = qHTS assay to identify small molecule that activate the aryl hydrocarbon receptor (AhR) signaling pathway - cell viability counter screen (AID 743086);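 also: HepG2 liver cells carrying the AhR DRE luciferase reporter; series mostly up to about 70 µM; nearly all actives have a fitted effect of over 45% in size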
Method in brief: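 HepG2-AhR-luc (HG2L7.5c1) cells, 4000/well, were preincubated 5 h at 37C, exposed to compound in qHTS format for 24 hr at 37C, then given CellTiter-Fluor for 30 min; viability was read as fluorescence in the reporter wells.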

[16] = qHTS assay to identify small molecule phospholipidosis (PLD) inducers (AID 1259344; active = well fitted curve in the direction sought with a large enough effect; an effect the other way counts as inactive or inconclusive)
Method in brief: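 Cells (HepG2, 900 per well) attach for 4 h, receive LipidTOX Red and compound together, incubate 24 h at 37 C, are fixed 30 min with paraformaldehyde/Hoechst, then imaged at one site per well.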

[17] = qHTS assay for small molecule disruptors of the mitochondrial membrane potential - cell viability (AID 720634; calls by dose curve;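 also: human HepG2 liver cancer cells; series mostly up to about 83 µM; nearly all actives have a fitted effect of over 20% in size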)
Method in brief: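 Cytotoxicity was measured by ATP quantitation in HepG2 wells that had first been treated with compound for 1 hr and stained with m-MPI dye; CellTiter-Glo incubation was 30 min at room temperature.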

[18] = qHTS assay for identifying genotoxic compounds that show differential cytotoxicity against isogenic chicken DT40 cell lines with known DNA damage response pathways - wild type cell line (AID 743012); also: nearly all actives have a fitted effect of over 60% in size; also: potency is read from the fitted curve at half-maximal effect
Method in brief: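 Cytotoxicity in repair-proficient parental chicken DT40 cells serves as the comparator for Rad54/Ku70- and Rev3-deficient lines. Cells were exposed to compounds for 40 h at 37 C/5% CO2, and ATP-based luminescence (CellTiter-Glo) measured viability.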

[19] = qHTS assay to identify small molecule antagonists of the estrogen receptor alpha (ER-alpha) signaling pathway using the BG1 cell line - cell viability counter screen (AID 743081);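 also: compound given together with 17beta-estradiol as the ER stimulus; series mostly up to about 70 µM; nearly all actives have a fitted effect of over 45% in size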

Measured: Potency

Sequence of Aromatase (Homo sapiens) (P11511 whole entry, looked up): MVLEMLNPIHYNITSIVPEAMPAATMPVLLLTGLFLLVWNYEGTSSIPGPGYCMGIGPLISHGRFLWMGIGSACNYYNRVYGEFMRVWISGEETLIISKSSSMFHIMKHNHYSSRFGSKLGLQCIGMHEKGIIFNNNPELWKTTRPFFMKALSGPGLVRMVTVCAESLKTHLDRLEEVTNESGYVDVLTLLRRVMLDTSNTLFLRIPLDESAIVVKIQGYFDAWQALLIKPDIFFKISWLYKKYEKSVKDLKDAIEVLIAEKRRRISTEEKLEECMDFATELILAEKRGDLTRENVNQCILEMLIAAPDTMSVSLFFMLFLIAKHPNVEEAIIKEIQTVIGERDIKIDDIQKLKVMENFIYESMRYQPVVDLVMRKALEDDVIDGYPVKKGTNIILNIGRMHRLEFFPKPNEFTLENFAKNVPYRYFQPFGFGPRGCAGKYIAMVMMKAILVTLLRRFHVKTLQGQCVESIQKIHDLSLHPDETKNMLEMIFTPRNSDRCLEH

CCC(C)(S(=O)(=O)CC)S(=O)(=O)CC
not listed: [17] | [18] | [19]
inactive: all other assays above

CNC(C)C(O)c1ccc(O)cc1 (centres undefined)
inactive: all assays above

CC(=O)[C@H]1CC[C@H]2[C@@H]3CC[C@@H]4C[C@H](O)CC[C@]4(C)[C@H]3CC[C@]12C
not listed: [2]
inactive: all other assays above

[2H]C([2H])([2H])[C@H](N)Cc1ccccc1
inactive: all assays above

Cc1ccccc1-n1c(CF)nc2ccc(N)cc2c1=O
not listed: [18]
inactive: all other assays above

CC(C)(C)c1ccc(O)cc1
inactive: [4] | [5] | [6] | [7] | [8] | [9] | [10] | [16]

CCC1(c2cnc[nH]2)Cc2ccccc2C1
active: [18] 21.1 µM and 26.6 µM | Aromatase (Homo sapiens) 26.6 µM
inactive: all other assays above

O=C1CCCCC1CN1CCCCC1 (centres undefined)
active: [18] 23.7 µM
inactive: all other assays above

CC(=O)Oc1ccc2c3c1O[C@H]1[C@@H](OC(C)=O)C=C[C@H]4[C@@H](C2)N(C)CC[C@@]341
inactive and 68.3 µM (active): [18]
inactive: all other assays above

O=C(CCl)c1ccc(Oc2ccc(C(=O)CCl)cc2)cc1
active: [18] 26.6 µM
inactive: all other assays above

CC(N)Cc1ccc(O)cc1 (centres undefined)
not listed: [11]
inactive: all other assays above

CCCCC[C@@H](O)C1C(=O)OC(C)[C@H](O)/C=C/C=C/C=C/C=C/C=C(\C)C(O)C(O)C(O)C[C@H](O)C[C@H](O)C[C@H](O)C[C@H](O)C[C@@H]1O (some centres undefined)
inactive: all assays above

CC(C)C[C@H](CN)CC(=O)O
not listed: [11] | [12]
inactive: all other assays above

CC[N+](C)(CC)CCOC(=O)C(O)(c1ccccc1)c1ccccc1
inactive: all assays above

CCCCNCC(O)c1ccc(O)cc1 (centres undefined)
not listed: Aromatase (Homo sapiens) | [14]
inactive: all other assays above

CCC(=O)O[C@]1(c2ccccc2)CCN(C)C[C@H]1C
active: [18] 21.1 µM
inactive: all other assays above

CCNCC(O)c1cccc(O)c1 (centres undefined)
not listed: [19]
inactive: all other assays above

O=S(=O)(O)c1cc(O)ccc1O
not listed: Aromatase (Homo sapiens) | [14]
inactive: all other assays above

COc1ccc(OC)c([C@@H](O)[C@H](C)N)c1
active: [12] 29.8 µM
inactive: all other assays above

CCC(=O)O[C@@](Cc1ccccc1)(c1ccccc1)[C@@H](C)CN(C)C
not listed: [11] | Aromatase (Homo sapiens) | [14] | [19]
inactive: all other assays above

CC1(C)S[C@@H]2[C@H](N)C(=O)N2[C@H]1C(=O)O
inactive: all assays above

CC(=O)O[C@H]1C[C@H](O[C@H]2[C@@H](O)C[C@H](O[C@H]3[C@@H](O)C[C@H](OC4CC[C@@]5(C)[C@H](CC[C@@H]6[C@@H]5CC[C@]5(C)[C@@H](C7=CC(=O)OC7)CC[C@]65O)C4)O[C@@H]3C)O[C@@H]2C)O[C@H](C)[C@H]1O[C@@H]1O[C@H](CO)[C@@H](O)[C@H](O)[C@H]1O (some centres undefined)
active: [2] 0.0473 µM | [3] 0.298 µM | [18] 0.473 µM | [11] 0.107 µM | [13] 0.0674 µM
inactive: all other assays above

C[N+]1([O-])[C@@H]2CC(OC(=O)[C@H](CO)c3ccccc3)C[C@H]1[C@@H]1O[C@@H]12 (some centres undefined)
inactive: all assays above

CCC1(CC)C(=O)NC(=O)N(C)C1=O
inactive: all assays above

Oc1c(Cl)cc(Cl)cc1Cl
inactive: [4] | [5] | [6] | [7] | [8] | [9] | [10] | [12] | Aromatase (Homo sapiens)

CCC1(C)CC(=O)NC(=O)C1
inactive: all assays above

CC(=O)O[C@H]1CC[C@H]2[C@@H]3CCC4=CC(=O)CCC4=C3C=C[C@]12C
active: [18] 23.7 µM
not listed: [13]
inactive: all other assays above
